Measured values reported in PubChem BioAssay (NCATS).
Records with an inconclusive call do not appear. Calls of active or inactive are those of the source. Unless noted, calls come from the whole dose curve; as a rule, active = well fitted curve in the direction sought with a large enough effect; inconclusive = small, poorly fitted or top-dose-only effect, or another doubt; inactive = no such curve, though single readings can be large; an effect the other way counts as inactive or inconclusive.

Assays:
[1] = NCATS anti-infectives library activity on HEK293 viability as a counter-qHTS vs the C. elegans viability qHTS (AID 1745854)
Procedure, shortened: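 HEK293 cells, 1500 per well, exposed 24 hr at 37C in 5% CO2 to compounds in a 1:5 titration, up to 41.7 uM final. Viability read as CellTiter-Glo luminescence after 10 min at room temperature.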

[2] = NCATS anti-infectives library activity on the primary C. elegans qHTS viability assay (AID 1745855; calls by dose curve)
Procedure, shortened: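 Viability is taken from GFP fluorescence of PE254-GFP-FLuc C. elegans imaged by laser cytometry over 7 days. Ten L1 worms per well grow at 21 °C on TOP10 E. coli capsules with titrated compound; levamisole marks toxicity.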

[3] = biological target: Glutathione peroxidase 1 (Homo sapiens) (UniProt P07203); assay: Primary qHTS Assay for Inhibitors of Recombinant Selenoprotein Glutathione Peroxidase 1 (GPX1) (AID 1845191); note: nearly all actives have a fitted effect of over 65% in size
Chain of Glutathione peroxidase 1 (Homo sapiens) (P07203 whole entry, looked up): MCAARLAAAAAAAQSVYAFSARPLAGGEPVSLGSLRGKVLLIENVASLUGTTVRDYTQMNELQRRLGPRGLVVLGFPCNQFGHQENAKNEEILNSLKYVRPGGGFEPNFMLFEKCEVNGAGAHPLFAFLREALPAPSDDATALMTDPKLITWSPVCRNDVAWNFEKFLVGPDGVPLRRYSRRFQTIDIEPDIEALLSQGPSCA
Procedure, shortened: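 GR-coupled assay: compounds preincubated 30 min at room temperature with GPX1, then reaction started with CHP; final 10 nM GPX1, 1 mM GSH, 0.5 mM CHP, 0.5 mM NADPH, 100 nM GR, 0.01% BSA, pH 7.5 Tris buffer. NADPH fluorescence (340/450 nm) read at 0 and 15 min.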

[4] = biological target: Phospholipid hydroperoxide glutathione peroxidase GPX4 (Homo sapiens) (UniProt P36969); assay: Primary qHTS Assay for Inhibitors of Recombinant Selenoprotein Glutathione Peroxidase 4 (GPX4) (AID 1845192); note: nearly all actives have a fitted effect of over 65% in size
Chain of Phospholipid hydroperoxide glutathione peroxidase GPX4 (Homo sapiens) (P36969 whole entry, looked up): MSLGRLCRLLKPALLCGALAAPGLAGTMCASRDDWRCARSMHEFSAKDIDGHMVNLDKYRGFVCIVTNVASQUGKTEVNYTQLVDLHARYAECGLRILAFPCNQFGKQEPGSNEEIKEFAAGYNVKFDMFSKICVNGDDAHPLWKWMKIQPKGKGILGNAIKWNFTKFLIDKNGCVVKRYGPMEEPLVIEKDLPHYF
Procedure, shortened: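 GR-coupled assay: recombinant GPX4 preincubated 30 min with compound at room temperature; final 200 nM GPX4, 1 mM GSH, 0.5 mM cumene hydroperoxide, 0.5 mM NADPH, 100 nM GR, 0.01% BSA, pH 7.5 Tris. NADPH fluorescence (340/450 nm) read at 0 and 15 min.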

[5] = Viability counterscreen for antagonist of constitutive androstane receptor (CAR) against the NCATS DSHEA and TCM libraries (AID 1794837);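 note: compound exposure lasted 24 h before viability reading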
Procedure, shortened: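 Viability was measured by CellTiter-Fluor fluorescence (405/540 nm, 1 hr) in HepG2-CYP2B6-hCAR cells. Cells were co-treated 24 hr with 48 uM CITCO (final), antagonist mode, and test substances.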

[6] = Viability counterscreen for agonist of constitutive androstane receptor (CAR) against the NCATS DSHEA and TCM libraries (AID 1794838)
Procedure, shortened: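 Cell viability, from CellTiter-Fluor fluorescence (405/540 nm), was scored after a 24 h, 37C exposure of HepG2 cells carrying CYP2B6 reporter and hCAR to test substances in presence of 0.75 uM PK11195.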

[7] = biological target: Nuclear receptor subfamily 1 group I member 3 (Homo sapiens) (UniProt Q14994); assay: Primary qHTS for agonist of constitutive androstane receptor (CAR) against the NCATS DSHEA and TCM libraries (AID 1794839);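 note: HepG2 cells expressing human CAR with a CYP2B6 reporter plus PK11195 antagonist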
Chain of Nuclear receptor subfamily 1 group I member 3 (Homo sapiens) (Q14994 whole entry, looked up): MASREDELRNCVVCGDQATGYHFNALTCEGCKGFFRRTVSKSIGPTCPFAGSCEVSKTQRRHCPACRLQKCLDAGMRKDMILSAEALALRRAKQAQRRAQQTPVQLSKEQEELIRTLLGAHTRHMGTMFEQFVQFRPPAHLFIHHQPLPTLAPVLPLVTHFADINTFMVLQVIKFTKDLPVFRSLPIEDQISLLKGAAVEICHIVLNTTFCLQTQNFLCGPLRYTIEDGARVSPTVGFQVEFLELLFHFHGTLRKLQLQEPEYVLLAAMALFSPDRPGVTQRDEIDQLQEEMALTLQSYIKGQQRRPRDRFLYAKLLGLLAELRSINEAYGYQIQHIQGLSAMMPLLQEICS
Procedure, shortened: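 Agonist mode in presence of hCAR antagonist PK11195 (0.75 µM final): test substances, 24 h, 37 °C, on HepG2-CYP2B6-hCAR cells. Same-well readouts: fluorescence viability, then ONE-Glo luminescence; CITCO as reference agonist.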

[8] = HepG2 viability counterscreen (readout 1: protease activity) against the NCATS DSHEA and TCM libraries (AID 1794841);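 note: cells exposed to compounds for about 24 h before the protease read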
Procedure, shortened: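 Readout 1: cellular protease activity, GF-AFC substrate (25 uM final, 30 min, fluorescence 380/510 nm). Readout 2: ATP content by CellTiter-Glo luminescence after 30 min at RT. Both follow ~24 h exposure of HepG2 cells (1,000/well) to substances.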

[9] = biological target: Cytochrome P450 3A4 (Homo sapiens) (UniProt P08684); assay: qHTS for inhibitors of CYP3A4 against the NCATS DSHEA and TCM libraries (AID 1919971);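 note: inhibition lowers luminescence from luciferin made by CYP3A4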
Chain of Cytochrome P450 3A4 (Homo sapiens) (P08684 whole entry, looked up): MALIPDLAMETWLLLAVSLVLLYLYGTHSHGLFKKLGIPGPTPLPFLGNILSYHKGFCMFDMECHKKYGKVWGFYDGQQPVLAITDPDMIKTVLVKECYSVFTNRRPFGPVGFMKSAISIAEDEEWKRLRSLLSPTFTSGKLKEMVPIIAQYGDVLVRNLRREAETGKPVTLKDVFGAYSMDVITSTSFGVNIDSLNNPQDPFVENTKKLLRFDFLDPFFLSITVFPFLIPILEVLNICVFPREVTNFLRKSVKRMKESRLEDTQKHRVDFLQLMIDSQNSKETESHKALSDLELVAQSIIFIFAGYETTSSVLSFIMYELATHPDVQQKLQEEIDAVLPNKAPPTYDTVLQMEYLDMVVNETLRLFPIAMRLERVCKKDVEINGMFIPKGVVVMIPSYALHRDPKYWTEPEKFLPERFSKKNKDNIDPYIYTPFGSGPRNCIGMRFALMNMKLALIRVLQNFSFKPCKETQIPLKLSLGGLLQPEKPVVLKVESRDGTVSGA
Procedure, shortened: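 Luminescent P450-Glo readout. Enzyme plus pro-luciferin substrate in manufacturer buffer (typically 100 mM KPO4); 15 min RT preincubation; 1x NADPH regenerating system, 30-45 min RT in the dark; detection reagent 30 min.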

[10] = biological target: Cytochrome P450 2D6 (Homo sapiens) (UniProt P10635); assay: qHTS for inhibitors of CYP2D6 against the NCATS DSHEA and TCM libraries (AID 1919972)
Chain of Cytochrome P450 2D6 (Homo sapiens) (P10635 whole entry, looked up): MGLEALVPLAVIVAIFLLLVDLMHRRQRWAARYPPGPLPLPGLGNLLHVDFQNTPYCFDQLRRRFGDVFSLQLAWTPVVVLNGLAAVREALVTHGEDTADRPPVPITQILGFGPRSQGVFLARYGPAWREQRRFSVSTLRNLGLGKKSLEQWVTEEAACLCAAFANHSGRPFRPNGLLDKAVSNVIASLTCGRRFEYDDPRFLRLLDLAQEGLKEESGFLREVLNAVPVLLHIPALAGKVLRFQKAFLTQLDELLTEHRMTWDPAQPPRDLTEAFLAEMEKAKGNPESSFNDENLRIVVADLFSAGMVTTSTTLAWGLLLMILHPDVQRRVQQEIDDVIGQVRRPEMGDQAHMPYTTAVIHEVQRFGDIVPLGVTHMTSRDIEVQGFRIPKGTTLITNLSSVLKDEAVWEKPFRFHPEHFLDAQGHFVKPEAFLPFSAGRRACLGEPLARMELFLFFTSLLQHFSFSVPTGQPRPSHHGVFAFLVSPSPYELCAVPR
Procedure, shortened: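 Steps: enzyme plus luciferin substrate dispensed; test substances pinned; 15 min RT; 1x NADPH regenerating solution added, 30–45 min RT protected from light; detection reagent, 30 min RT; luminescence measured. Minus-enzyme wells as background.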

[11] = KB-3-1 P-gp reporter qHTS against the NCATS DSHEA and TCM libraries (AID 1919975)
Procedure, shortened: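 Cell viability by CellTiter-Glo luminescence following ~72 h compound exposure (concentration-response). Uses parental, non-P-gp-overexpressing KB-3-1 line, 500 cells/well in DMEM/10% FBS, attached ~4 h before dosing.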

[12] = biological target: Nuclear receptor subfamily 1 group I member 2 (Homo sapiens) (UniProt O75469); assay: Dual reporter qHTS for agonist of Pregnane X Receptor (hPXR) against the NCATS DSHEA and TCM libraries: Luminescence readout (AID 1920059)
Chain of Nuclear receptor subfamily 1 group I member 2 (Homo sapiens) (O75469 whole entry, looked up): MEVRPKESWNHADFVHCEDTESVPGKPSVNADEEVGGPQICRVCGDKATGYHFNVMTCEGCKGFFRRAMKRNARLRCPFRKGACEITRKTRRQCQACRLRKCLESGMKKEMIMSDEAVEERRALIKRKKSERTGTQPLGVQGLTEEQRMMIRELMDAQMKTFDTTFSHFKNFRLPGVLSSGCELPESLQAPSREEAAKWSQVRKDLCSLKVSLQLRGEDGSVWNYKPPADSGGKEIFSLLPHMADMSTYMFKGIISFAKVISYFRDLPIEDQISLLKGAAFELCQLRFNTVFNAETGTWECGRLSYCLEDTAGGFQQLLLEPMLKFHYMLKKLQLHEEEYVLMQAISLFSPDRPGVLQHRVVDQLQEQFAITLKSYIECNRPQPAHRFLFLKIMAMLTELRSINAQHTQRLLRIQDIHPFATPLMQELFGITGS
Procedure, shortened: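 hPXR-Luc HepG2 cells, 2000/well in 5% charcoal-stripped FBS medium, attached 5 h, then exposed 24 h at 37C to compounds. Viability by CellTiter-Fluor, then luciferase luminescence with ONE-Glo.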

[13] = biological target: Nuclear receptor subfamily 1 group I member 2 (Homo sapiens) (UniProt O75469); assay: Dual reporter qHTS for antagonist of Pregnane X Receptor (hPXR) against the NCATS DSHEA and TCM libraries: Luminescence Readout (AID 1920060);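 note: HepG2 cells carrying hPXR luciferase reporter stimulated with rifampicin at 2 µM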
Procedure, shortened: (§1)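 hPXR-Luc HepG2 cells exposed 24 h at 37 C to compounds with 2 uM rifampicin in antagonist mode; luciferase luminescence measured by ONE-Glo, with CellTiter-Fluor viability read beforehand.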

[14] = Dual reporter qHTS for antagonist of Pregnane X Receptor (hPXR) against the NCATS DSHEA and TCM libraries: Fluorescence Readout (AID 1920061)
Procedure, shortened: as §1

Measured: Potency

CC(C)c1cnn2c(NCc3ccccc3-n3cccn3)nc(OC3CCCNC3)nc12 (configuration not stated)
inactive: [1]

CCCCCCCCCCCCCCCc1cccc(O)c1C(=O)O
inactive: [1] | [2]

COC[C@H]1C[C@@H](c2ncc(-c3ccc4c(c3)COc3cc5c(ccc6[nH]c([C@@H]7CC[C@H](C)N7C(=O)[C@@H](NC(=O)OC)C(C)C)nc65)cc3-4)[nH]2)N(C(=O)[C@H](NC(=O)OC)c2ccccc2)C1
inactive: [1] | [3]

O=C1O[C@H]2[C@H](OC(O)[C@@H]2O)[C@@H]1O (some centres not stated)
inactive: [1] | [3] | [4]

O=C(O)[C@H]1C2CCC(CC2)[C@@H]1Nc1nc(-c2c[nH]c3ncc(F)cc23)ncc1F
inactive: [1] | [2]

O=C(/C=C/c1ccc(O)c(O)c1)O[C@H]1[C@H](O)C[C@](O)(C(=O)O)C[C@H]1OC(=O)/C=C/c1ccc(O)c(O)c1
not listed: [2] | [3] | [4]
inactive: all other assays above

Cc1cccc2c3c(ccc12)C1=C(C(=O)C3=O)[C@@H](C)CO1
inactive: [1]
